In PubChem BioAssay (Tox21):
Results filed as inconclusive are left out. A call without a number means that no potency is given here. The source made the active and inactive calls. The call rests on the fitted dose curve; in most records, active means well fitted curve in the direction sought with a large enough effect in the repeat runs; inconclusive means weak or mixed curves; inactive means no such curve, though single readings can be large; an effect the other way counts as inactive or inconclusive.

What was measured:
[1] = A CellTox Green Cytotoxicity Assay to monitor cytotoxicity in HEK293 cells - 32 hour (AID 1224881); further: nearly all actives have a fitted effect of over 40% in size; further: potency means the concentration at half of the fitted maximal effect
Procedure, shortened: (§1)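 HEK293 cells, 600/well, were preincubated 5 hours and then exposed to compounds at 37 C for up to 40 hours. A cell-impermeant cyanine dye staining dead-cell DNA was read by fluorescence at 0, 8, 16, 24, 32 and 40 h time points.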

[2] = A CellTox Green Cytotoxicity Assay to monitor cytotoxicity in HepG2 cells - 0 hour (AID 1224882); further: nearly all actives have a fitted effect of over 35% in size; further: potency means the concentration at half of the fitted maximal effect
Procedure, shortened: (§2)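 HepG2 cells, 600/well, preincubated 5 h with CellTox Green dye, then exposed to Tox21 compounds in DMSO at 37 C for up to 40 h. Dead-cell DNA fluorescence read at the indicated time point.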

[3] = A CellTox Green Cytotoxicity Assay to monitor cytotoxicity in HepG2 cells - 32 hour (AID 1224883); further: nearly all actives have a fitted effect of over 50% in size; further: potency means the concentration at half of the fitted maximal effect
Procedure, shortened: as §2

[4] = A CellTox Green Cytotoxicity Assay to monitor cytotoxicity in HEK293 cells - 8 hour (AID 1224884); further: nearly all actives have a fitted effect of over 35% in size; further: potency means the concentration at half of the fitted maximal effect
Procedure, shortened: as §1

[5] = qHTS RealTime-Glo MT Cell Viability Assay in HEK293 cells - 24 hour (AID 1224886); further: nearly all actives have a fitted effect of over 50% in size; further: potency means the concentration at half of the fitted maximal effect
Procedure, shortened: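 Quantitative high-throughput screen of the Tox21 10K library in HEK293: cells and RealTime-Glo reagents plated together, compound added at 5 h, luminescence monitored through 40 h at 37 C.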

[6] = qHTS RealTime-Glo MT Cell Viability Assay in HEK293 cells - 8 hour (AID 1224887); further: nearly all actives have a fitted effect of over 50% in size; further: potency means the concentration at half of the fitted maximal effect
Procedure, shortened: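 600 cells/well were plated with the nonlytic NanoLuc/prosubstrate reagent, pre-incubated 5 h, then given 23 nL of compound in DMSO. Incubation at 37 C for 40 h, with luminescence from viable-cell-reduced substrate read repeatedly from 0 h.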

[7] = A CellTox Green Cytotoxicity Assay to monitor cytotoxicity in HEK293 cells - 16 hour (AID 1224888); further: nearly all actives have a fitted effect of over 35% in size; further: potency means the concentration at half of the fitted maximal effect
Procedure, shortened: as §1

[8] = qHTS RealTime-Glo MT Cell Viability Assay in HepG2 cells - 0 hour (AID 1224889); further: nearly all actives have a fitted effect of over 50% in size
Procedure, shortened: (§3)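 Compound treatment began 5 h after plating HepG2 cells (600/well) with NanoLuc luciferase and prosubstrate. Plates stayed at 37 C for 40 h; luminescence was captured at six time points, 0 h through 40 h.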

[9] = A CellTox Green Cytotoxicity Assay to monitor cytotoxicity in HepG2 cells - 8 hour (AID 1224890); further: nearly all actives have a fitted effect of over 45% in size; further: potency means the concentration at half of the fitted maximal effect
Procedure, shortened: as §2

[10] = qHTS RealTime-Glo MT Cell Viability Assay in HepG2 cells - 16 hour (AID 1224885); further: nearly all actives have a fitted effect of over 50% in size; further: potency means the concentration at half of the fitted maximal effect
Procedure, shortened: as §3

CCCCCCCCCCCCCCCCCCn1cc[n+](C)c1
Potency [1]: 19.4 µM (active) | Potency [2]: inactive | Potency [3]: 19.4 µM (active) | Potency [4]: 24.4 µM (active) | Potency [5]: 15.4 µM (active) | Potency [6]: inactive | Potency [7]: 27.4 µM (active) | Potency [8]: inactive | Potency [9]: 38.7 µM (active)

Oc1cccc(-c2ccccc2)c1
Potency [1]: inactive | Potency [2]: inactive | Potency [3]: inactive | Potency [4]: inactive | Potency [10]: inactive | Potency [7]: inactive | Potency [8]: inactive | Potency [9]: inactive

C=CC(=O)OCCCCOC(=O)C=C
Potency [1]: 43.6 µM (active) | Potency [2]: inactive | Potency [3]: 43.6 µM (active) | Potency [4]: inactive | Potency [5]: 34.7 µM (active) | Potency [6]: inactive | Potency [7]: inactive | Potency [8]: inactive | Potency [9]: inactive

N#CC(Cl)Cl
Potency [1]: inactive | Potency [2]: 1.51 µM (active) | Potency [3]: inactive | Potency [4]: inactive | Potency [10]: inactive | Potency [7]: inactive | Potency [8]: inactive

Cl/C=C\CCl
Potency [1]: inactive | Potency [2]: inactive | Potency [3]: inactive | Potency [4]: inactive | Potency [5]: inactive | Potency [6]: inactive | Potency [7]: inactive | Potency [9]: inactive

Clc1ccc(-c2ccc(Cl)c(Cl)c2Cl)c(Cl)c1Cl
Potency [1]: inactive | Potency [2]: inactive | Potency [3]: inactive | Potency [4]: inactive | Potency [10]: inactive | Potency [7]: inactive | Potency [9]: inactive

Oc1ccc(C2(c3ccc(O)cc3)c3ccccc3-c3ccccc32)cc1
Potency [1]: inactive | Potency [2]: inactive | Potency [3]: 61.6 µM (active) | Potency [4]: inactive | Potency [10]: 49 µM (active) | Potency [7]: inactive | Potency [9]: inactive

C=CC(=O)OCC(COC(=O)C=C)(COC(=O)C=C)COC(=O)C=C
Potency [1]: 27.5 µM (active) | Potency [2]: inactive | Potency [3]: 38.9 µM (active) | Potency [4]: inactive | Potency [5]: 3.89 µM (active) | Potency [7]: inactive | Potency [8]: inactive | Potency [9]: inactive

CC(C)CCCCCCCOP(=O)(Oc1ccccc1)Oc1ccccc1
Potency [1]: inactive | Potency [2]: inactive | Potency [3]: inactive | Potency [4]: inactive | Potency [10]: inactive | Potency [7]: inactive | Potency [8]: inactive

c1ccc2c(c1)OCC(C1=NCCN1)O2 (centres undefined)
Potency [1]: 19 µM (active) | Potency [2]: inactive | Potency [3]: inactive | Potency [4]: inactive | Potency [10]: inactive | Potency [6]: inactive | Potency [7]: inactive | Potency [8]: inactive | Potency [9]: inactive

CC(=O)[O-].[Tl+]
Potency [1]: inactive | Potency [2]: inactive | Potency [3]: inactive | Potency [4]: inactive | Potency [10]: inactive | Potency [6]: inactive | Potency [8]: inactive | Potency [9]: inactive

CC(C)Oc1cccc(NC(=O)c2ccccc2C(F)(F)F)c1
Potency [1]: 1.23 µM (active) | Potency [2]: 49 µM (active) | Potency [3]: 43.6 µM (active) | Potency [4]: 43.6 µM (active) | Potency [10]: inactive | Potency [7]: 49 µM (active)

C=CC(=O)N(C)C
Potency [1]: inactive | Potency [2]: inactive | Potency [3]: inactive | Potency [4]: inactive | Potency [5]: inactive | Potency [6]: inactive | Potency [7]: inactive | Potency [8]: inactive | Potency [9]: inactive

COc1ccc([N+](=O)[O-])cc1O
Potency [1]: inactive | Potency [2]: inactive | Potency [3]: inactive | Potency [4]: inactive | Potency [5]: inactive | Potency [6]: inactive | Potency [8]: inactive | Potency [9]: inactive

N#Cc1ccc(O)cc1
Potency [1]: inactive | Potency [2]: inactive | Potency [3]: inactive | Potency [4]: inactive | Potency [5]: inactive | Potency [6]: inactive | Potency [7]: inactive | Potency [8]: inactive | Potency [9]: inactive

CCCCCCCCCCBr
Potency [1]: inactive | Potency [2]: inactive | Potency [3]: inactive | Potency [4]: inactive | Potency [5]: inactive | Potency [6]: inactive | Potency [8]: inactive | Potency [9]: inactive

CC(=O)C(Cl)(Cl)Cl
Potency [1]: inactive | Potency [2]: inactive | Potency [3]: inactive | Potency [4]: inactive | Potency [10]: inactive | Potency [7]: inactive | Potency [9]: inactive

O=C/C(Cl)=C(/Cl)C(=O)O
Potency [1]: inactive | Potency [2]: inactive | Potency [3]: 54.9 µM (active) | Potency [4]: inactive | Potency [10]: inactive | Potency [7]: inactive | Potency [8]: inactive

O=C(O)c1cc[c]([Hg][Cl])cc1
Potency [1]: 21.9 µM (active) | Potency [2]: inactive | Potency [3]: 21.9 µM (active) | Potency [4]: inactive | Potency [10]: 30.9 µM (active) | Potency [6]: 34.7 µM (active) | Potency [8]: inactive | Potency [9]: 38.9 µM (active)

CC1(C)[C@H](C(=O)O[C@H](C#N)c2cccc(Oc3ccccc3)c2)[C@@H]1/C=C(\Cl)C(F)(F)F
Potency [1]: inactive | Potency [2]: inactive | Potency [3]: inactive | Potency [4]: inactive | Potency [10]: inactive | Potency [7]: inactive | Potency [8]: inactive | Potency [9]: inactive

CCOP(=S)(OCC)SCS(=O)(=O)CC
Potency [1]: inactive | Potency [2]: inactive | Potency [3]: inactive | Potency [4]: inactive | Potency [10]: inactive | Potency [7]: inactive | Potency [8]: inactive

ClC1=C(Cl)[C@]2(Cl)[C@@H]3[C@@H](Cl)[C@@H](Cl)C[C@@H]3[C@@]1(Cl)C2(Cl)Cl
Potency [1]: inactive | Potency [2]: inactive | Potency [3]: inactive | Potency [4]: inactive | Potency [5]: inactive | Potency [6]: inactive | Potency [7]: inactive | Potency [8]: inactive | Potency [9]: inactive

CN(CCCC(O)c1cccnc1)N=O (centres undefined)
Potency [1]: inactive | Potency [2]: inactive | Potency [3]: inactive | Potency [4]: inactive | Potency [5]: inactive | Potency [6]: inactive | Potency [7]: inactive | Potency [8]: inactive | Potency [9]: inactive

O=[N+]([O-])c1cc(C(F)(F)F)c(Cl)c([N+](=O)[O-])c1Cl
Potency [1]: 7.76 µM (active) | Potency [2]: inactive | Potency [3]: 21.9 µM (active) | Potency [4]: inactive | Potency [5]: 6.16 µM (active) | Potency [6]: 11 µM (active) | Potency [7]: 11 µM (active) | Potency [9]: 54.9 µM (active)

Cc1cc(SCc2sc(-c3ccc(C(F)(F)F)c(F)c3)nc2C)ccc1OCC(=O)O
Potency [1]: inactive | Potency [2]: inactive | Potency [3]: inactive | Potency [4]: inactive | Potency [10]: inactive | Potency [6]: inactive | Potency [7]: inactive | Potency [8]: inactive | Potency [9]: inactive

COP(=O)(CCC(=O)NCO)OC
Potency [1]: inactive | Potency [2]: inactive | Potency [4]: inactive | Potency [10]: inactive | Potency [5]: inactive | Potency [7]: inactive | Potency [8]: inactive | Potency [9]: inactive

c1ccc(Nc2ccc3ccccc3c2)cc1
Potency [1]: inactive | Potency [2]: inactive | Potency [3]: 48.7 µM (active) | Potency [4]: inactive | Potency [7]: inactive | Potency [8]: inactive | Potency [9]: inactive

C[C@H]1CC[C@@H]2[C@@H](C)[C@H]3[C@H](C[C@H]4[C@@H]5CC=C6CC(O[C@@H]7O[C@H](CO)[C@H](O)[C@H](O[C@@H]8O[C@H](CO)[C@@H](O)[C@H](O)[C@H]8O)[C@H]7O[C@H]7O[C@@H](C)[C@H](O)[C@@H](O)[C@H]7O)CC[C@]6(C)[C@H]5CC[C@]34C)N2C1 (some centres undefined)
Potency [1]: 5.06 µM (active) | Potency [2]: inactive | Potency [4]: 12.7 µM (active) | Potency [10]: 50.6 µM (active) | Potency [5]: 12.7 µM (active) | Potency [6]: 8.99 µM (active) | Potency [7]: 7.14 µM (active) | Potency [8]: inactive | Potency [9]: 25.3 µM (active)

CCCCCCCCCCCCCC[P+](CCCCCC)(CCCCCC)CCCCCC (tested in a mixture with another compound)
Potency [1]: 13.8 µM (active) | Potency [2]: inactive | Potency [4]: 24.6 µM (active) | Potency [10]: 49 µM (active) | Potency [5]: 6.92 µM (active) | Potency [6]: 13.8 µM (active) | Potency [7]: 17.4 µM (active) | Potency [8]: inactive | Potency [9]: 43.7 µM (active)

CC(C)CC(C)N (centres undefined)
Potency [1]: inactive | Potency [2]: inactive | Potency [3]: inactive | Potency [4]: inactive | Potency [5]: inactive | Potency [8]: inactive | Potency [9]: inactive

O=C1c2ccccc2C(=O)C1C(=O)C(c1ccccc1)c1ccc(Cl)cc1 (centres undefined)
Potency [1]: inactive | Potency [2]: inactive | Potency [3]: 54.9 µM (active) | Potency [10]: inactive | Potency [5]: inactive | Potency [6]: inactive

CCC(C)c1cc(C(C)(C)C)cc(-n2nc3ccccc3n2)c1O (centres undefined)
Potency [1]: inactive | Potency [2]: inactive | Potency [4]: inactive | Potency [10]: inactive | Potency [5]: inactive | Potency [6]: inactive | Potency [7]: inactive | Potency [8]: inactive | Potency [9]: inactive
